Test results reported in PubChem BioAssay (NCI).
The panel holds about 79,000 compounds, 15% with a hit somewhere; the sample as a whole holds those more often. The source made the active and inactive calls. Cut-off read from the data, not from the text of the source: active = growth inhibition above about 70%; inactive = the rest.

Assays:
[1] = NCI Yeast Anticancer Drug Screen. Data for the rad52 strain (AID 147);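 note: 0% = growth of vehicle-treated control cultures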; settings: S. cerevisiae rad52 mutant growth inhibition, active compounds read high
In short: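 Yeast strain carrying a DNA damage repair alteration was exposed to test compounds. Growth inhibition was measured relative to vehicle-treated controls.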

[2] = NCI Yeast Anticancer Drug Screen. Data for the wt1 strain (AID 149);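 note: 0% = growth of vehicle-treated wt1 cultures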; settings: S. cerevisiae wt1 strain (SPY 50644) growth inhibition, active compounds read high
In short: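 Measured: growth of wt1 yeast under compound versus vehicle treatment, reported as inhibition.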

[3] = NCI Yeast Anticancer Drug Screen. Data for the rad50EPP+ strain (AID 151);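 note: 0% = growth of vehicle-treated control cultures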; settings: S. cerevisiae rad50 mutant strain, active compounds read high
In short: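 Yeast strain carrying rad50 alteration (rad50EPP+) exposed to compounds; growth inhibition measured relative to vehicle-treated controls.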

[4] = NCI Yeast Anticancer Drug Screen. Data for the mgt1 strain (AID 153); settings: S. cerevisiae mgt1 mutant growth inhibition, active compounds read high
In short: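 Yeast mgt1 strain (DNA repair/cell-cycle alteration panel) exposed to compounds; growth inhibition measured relative to vehicle-treated controls.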

[5] = NCI Yeast Anticancer Drug Screen. Data for the rad50 strain (AID 155);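 note: 0% = growth of vehicle-only cultures of the same strain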; settings: S. cerevisiae rad50 strain growth inhibition, active compounds read high
In short: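 Growth of the mutant yeast was measured after compound exposure and referenced to vehicle-treated cultures.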

[6] = NCI Yeast Anticancer Drug Screen. Data for the mec2-1 strain (AID 157); settings: S. cerevisiae mec2-1 strain, active compounds read high
In short: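 mec2-1 yeast strain, carrying an alteration in DNA damage repair or cell cycle control, was exposed to compounds; growth inhibition was measured relative to vehicle-treated controls.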

[7] = NCI Yeast Anticancer Drug Screen. Data for the rad14 strain (AID 159);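 note: 0% = growth of vehicle-treated control cultures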; settings: S. cerevisiae rad14 strain growth inhibition, active compounds read high
In short: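 Here, inhibition of yeast growth was measured after compound exposure, using a strain with a genetic defect in DNA damage repair and vehicle-treated cultures as the reference.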

[8] = NCI Yeast Anticancer Drug Screen. Data for the sgs1 mgt1 strain (AID 161);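 note: 0% = growth of cultures given vehicle only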; settings: S. cerevisiae sgs1 mgt1 strain, active compounds read high
In short: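 Compounds are added to genetically altered yeast, and growth is compared with cultures given vehicle alone to give percent inhibition.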

[9] = NCI Yeast Anticancer Drug Screen. Data for the CLN2oe strain (AID 163);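 note: 0% = growth of vehicle-only control cultures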; settings: S. cerevisiae CLN2oe strain, active compounds read high
In short: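 Yeast cells carrying a defined cell-cycle control alteration were exposed to test compounds. Growth inhibition was scored against vehicle-treated control cultures.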

[10] = NCI Yeast Anticancer Drug Screen. Data for the cln2 rad14 strain (AID 165);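 note: 0% = growth equal to vehicle treated cultures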; settings: S. cerevisiae cln2 rad14 strain, active compounds read high
In short: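 Yeast carrying cln2 and rad14 alterations (cell cycle control and DNA damage repair) were exposed to compounds. Growth inhibition was measured against vehicle-treated controls.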

[11] = NCI Yeast Anticancer Drug Screen. Data for the bub3 strain (AID 167); settings: S. cerevisiae bub3 mutant strain, active compounds read high
In short: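 Whole-cell yeast assay. The mutant strain was incubated with compounds, and growth inhibition was determined by comparison with vehicle-treated cells.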

[12] = NCI Yeast Anticancer Drug Screen. Data for the wt2 strain (AID 169);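 note: 0% = growth of vehicle-treated yeast cultures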; settings: S. cerevisiae wt2 strain growth inhibition, active compounds read high
In short: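 Yeast cells were exposed to test compounds, and growth inhibition was measured relative to vehicle-treated controls.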

[13] = NCI Yeast Anticancer Drug Screen. Data for the mlh1 strain (AID 171);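 note: 0% = growth of vehicle-treated control cultures of the same strain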; settings: S. cerevisiae mlh1 strain growth inhibition, active compounds read high
In short: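 Yeast carrying a defined genetic alteration in DNA damage repair or cell cycle control were exposed to test compounds. Growth inhibition was measured relative to vehicle-treated controls.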

[14] = NCI Yeast Anticancer Drug Screen. Data for the sgs1 strain (AID 173);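 note: 0% = growth of vehicle-only control cultures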; settings: S. cerevisiae sgs1 mutant, active compounds read high
In short: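 Yeast mutant strains carrying defined defects in DNA damage repair or cell cycle control were exposed to test compounds. Growth inhibition was scored against vehicle-treated controls.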

[15] = NCI Yeast Anticancer Drug Screen. Data for the rad18 strain (AID 177); settings: S. cerevisiae rad18 mutant growth inhibition, active compounds read high
In short: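 Yeast carrying a defined DNA damage repair alteration were exposed to compounds. Growth inhibition was expressed relative to vehicle-treated controls.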

[16] = NCI Yeast Anticancer Drug Screen. Data for the mlh1 rad18 strain (AID 175); settings: S. cerevisiae mlh1 rad18 strain growth inhibition, active compounds read high
In short: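 Growth inhibition of the yeast strain was measured after compound exposure and expressed relative to vehicle-treated controls. The strain carries defined defects in DNA damage repair.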

[17] = at 5.0 µM (retest, dose inferred, filed as 0.5)
[18] = at 50.0 µM (retest, dose inferred, filed as 5.0)

Measured: growth inhibition

Nc1ccc2c(c1)C(=O)c1c(F)cccc1-2
inactive: [1]; at 1.2 µM -3% | [1]; at 3.7 µM 5% | [1]; at 11.0 µM 17% | [1]; at 33.0 µM 69% | [2]; at 1.2 µM -6% | [2]; at 3.7 µM -6% | [2]; at 11.0 µM -6% | [2]; at 33.0 µM -2% | [2]; at 100.0 µM 50% | [3]; at 1.2 µM 5% | [3]; at 3.7 µM 21% | [3]; at 11.0 µM 53% | [4]; at 1.2 µM -1% | [4]; at 3.7 µM -2% | [4]; at 11.0 µM 1% | [4]; at 33.0 µM 13% | [5]; at 1.2 µM -4% | [5]; at 3.7 µM 11% | [5]; [17] -129% | [5]; at 11.0 µM 30% | [6]; at 1.2 µM 3% | [6]; at 3.7 µM 2% | [6]; [17] -48% | [6]; at 11.0 µM 18% | [6]; at 33.0 µM 13% | [6]; [18] -25% | [6]; at 50.0 µM 38.6% | [6]; at 100.0 µM 67% | [7]; at 1.2 µM 2% | [7]; at 3.7 µM 7% | [7]; at 11.0 µM 16% | [7]; at 33.0 µM 27% | [8]; [17] -70% | [8]; [18] -28% | [8]; at 50.0 µM 15.5% | [9]; at 1.2 µM -1% | [9]; at 3.7 µM 4% | [9]; at 11.0 µM 8% | [9]; at 33.0 µM 14% | [9]; at 100.0 µM 32% | [10]; [17] -55% | [10]; [18] -41% | [10]; at 50.0 µM 21.9% | [11]; at 1.2 µM -11% | [11]; at 3.7 µM -4% | [11]; [17] -60% | [11]; at 11.0 µM 1% | [11]; at 33.0 µM 12% | [11]; [18] -33% | [11]; at 50.0 µM 9% | [11]; at 100.0 µM 37% | [12]; at 1.2 µM -1% | [12]; at 3.7 µM 0% | [12]; at 11.0 µM 0% | [12]; at 33.0 µM 4% | [12]; at 100.0 µM 64% | [13]; at 1.2 µM 7% | [13]; at 3.7 µM -4% | [13]; at 11.0 µM 0% | [13]; at 33.0 µM 16% | [14]; at 1.2 µM -2% | [14]; at 3.7 µM 0% | [14]; at 11.0 µM 0% | [14]; at 33.0 µM 10% | [15]; at 1.2 µM 1% | [15]; at 3.7 µM 8% | [15]; at 11.0 µM 31%
active: [1]; at 100.0 µM 97% | [3]; at 33.0 µM 86% | [3]; at 100.0 µM 97% | [4]; at 100.0 µM 74% | [5]; at 33.0 µM 87% | [5]; [18] 78% | [5]; at 50.0 µM 90.5% | [5]; at 100.0 µM 98% | [7]; at 100.0 µM 78% | [13]; at 100.0 µM 86% | [14]; at 100.0 µM 92% | [15]; at 33.0 µM 72% | [15]; at 100.0 µM 97%

CC(=O)/C=C/c1cc([N+](=O)[O-])ccc1O
active: [1]; at 33.0 µM 79% | [1]; at 100.0 µM 97% | [2]; at 100.0 µM 97% | [3]; at 33.0 µM 78% | [3]; at 100.0 µM 95% | [4]; at 33.0 µM 94% | [4]; at 100.0 µM 97% | [5]; at 33.0 µM 83% | [5]; [18] 85% | [5]; at 50.0 µM 86% | [5]; at 100.0 µM 97% | [6]; at 33.0 µM 96% | [6]; [18] 89% | [6]; at 50.0 µM 90.5% | [6]; at 100.0 µM 99% | [7]; at 33.0 µM 97% | [7]; at 100.0 µM 98% | [8]; [18] 87% | [8]; at 50.0 µM 88.9% | [9]; at 33.0 µM 86% | [9]; at 100.0 µM 98% | [10]; [18] 87% | [11]; at 33.0 µM 95% | [11]; [18] 92% | [11]; at 100.0 µM 98% | [12]; at 33.0 µM 76% | [12]; at 100.0 µM 98% | [14]; at 33.0 µM 94% | [14]; at 100.0 µM 98% | [16]; [18] 97% | [16]; at 50.0 µM 85.1% | [15]; at 33.0 µM 74% | [15]; at 100.0 µM 97%
inactive: [1]; at 1.2 µM -47% | [1]; at 3.7 µM -33% | [1]; at 11.0 µM -9% | [2]; at 1.2 µM -12% | [2]; at 3.7 µM -33% | [2]; at 11.0 µM -2% | [2]; at 33.0 µM 66% | [3]; at 1.2 µM -27% | [3]; at 3.7 µM -4% | [3]; at 11.0 µM 30% | [4]; at 1.2 µM -1% | [4]; at 3.7 µM 2% | [4]; at 11.0 µM -2% | [5]; at 1.2 µM -22% | [5]; at 3.7 µM -20% | [5]; [17] 7% | [5]; at 11.0 µM -5% | [6]; at 1.2 µM -5% | [6]; at 3.7 µM -25% | [6]; [17] 0% | [6]; at 11.0 µM 29% | [7]; at 1.2 µM -30% | [7]; at 3.7 µM -22% | [7]; at 11.0 µM 9% | [8]; [17] 12% | [9]; at 1.2 µM -5% | [9]; at 3.7 µM 3% | [9]; at 11.0 µM 23% | [10]; [17] 36% | [10]; at 50.0 µM 46.5% | [11]; at 1.2 µM -28% | [11]; at 3.7 µM -18% | [11]; [17] 21% | [11]; at 11.0 µM 11% | [11]; at 50.0 µM 49.7% | [12]; at 1.2 µM -31% | [12]; at 3.7 µM -32% | [12]; at 11.0 µM -23% | [14]; at 1.2 µM -28% | [14]; at 3.7 µM -24% | [14]; at 11.0 µM 9% | [16]; [17] 24% | [15]; at 1.2 µM -51% | [15]; at 3.7 µM -47% | [15]; at 11.0 µM -23%
